Source: PubChem BioAssay (NCI)
About 83,000 compounds went through this panel and 20% of them were active in at least one assay; those are over-represented in the sample as a whole.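 In brief: 96-well plates, 48 h treatment, single concentration, percent growth endpoint.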 Unmarked numbers belong to inactive results. The source made the active and inactive calls. Rule for the calls: active = growth percent below 10; inactive = the rest.

system: HL-60(TB) leukemia; assay: NCI-60 one-dose screen, 48 h (100 = growth as untreated, 0 = no growth, -100 = all killed); details: 10 µM unless noted

Row | SMILES | growth
1 | CC(=O)OC(C(=O)c1ccccc1)c1ccccc1 (centres undefined) | 114%
2 | NC(=O)NC(=O)/C=C/C(=O)OCCCl | 91.6%
3 | COc1ccc(-c2nc(SCC(=O)Nc3ccc(C(C)=O)cc3)[nH]c(=O)c2C#N)cc1 | 88.2%
4 | COc1cc(/C=N/NC(=O)c2cnn3c2NC(c2ccccc2)C3)ccc1OCc1ccccc1 (centres undefined) | -0.0884% (active)
5 | Cc1cc2nc3c4cc(Cl)ccc4n(CCN(C)C)c3nc2cc1C | 20%
6 | COc1ccc(NC(=O)CSc2oc(-c3ccccc3)nc2S(=O)(=O)c2ccc(Cl)cc2)c(OC)c1 | 49.4%
7 | CCC(C)N(c1ccc(Cl)cc1)c1nc(-c2ccc(Br)cc2)cs1 (centres undefined) | 100%
8 | COc1cc(/C=C/C(=O)c2cc(-c3ccc(C(F)(F)F)cc3)ccc2O)cc(OC)c1OC | 13.9%
9 | C#CC(F)(F)[C@]1(O)CC[C@H]2[C@@H]3CCC4=CC(=O)CCC4=C3[C@@H](c3ccc(C4CC4)cc3)C[C@@]21C | -61.1% (active)
10 | Fc1cc(-c2nnc3sc(-c4ccc(Cl)cc4Cl)nn23)c(Cl)cc1Cl | 161%
11 | CCCCCCCCCCCCC[C@H](O)C[C@H](O)[C@H](C)N | 54.8% [1.25 µM]
12 | COc1ccc(C2Nc3nc(OC)n(C)c(=O)c3N=C3c4ccccc4C(=O)C32)cc1 (centres undefined) | 67.1%
13 | O=C(/C=C1\C(=O)N(Cc2ccccc2)c2ccccc21)c1ccc(OCCN2CCCCC2)cc1 | 7.79% (active)
14 | CCN(CC)CCOc1ccc(/C(=C(\C)c2ccc(OC)c(F)c2)c2ccc(Cl)cc2)cc1 | 68.6%
